Source: PubChem BioAssay
Shiga inhibitor: inhibitors of Shiga toxin in Vero cells; Vero cells, Shiga toxin protein synthesis inhibition reporter; inhibition, % at 38.7 µM; actives 9.2% (n = 290,000); AID 2315; in the data active means inhibition mostly above about 28%, no sharp cut-off; inactive means mostly below about 43%; further: 0% is about no effect
NS1 function inh: inhibitors of influenza NS1 protein function; Potency, µM (doses to about 46.1 µM), without a hit: at the top dose activity, positive = more growth; actives 0.4% (n = 270,000); calls by dose curve; further: potency means the concentration at half of the fitted maximal effect; actives are rising curves; nearly all actives have a fitted effect of over 50% in size
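Compounds were scored for reversing the slow growth caused by influenza A NS1 in S. cerevisiae, measured by optical density at 600 nm. Assay medium contained 2% galactose at pH 6.0; NS1-free yeast of the same strain were the positive control.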
Pf growth 96h: P. falciparum growth inhibition at 96 hours; Potency, µM (highest dose often 28.7 µM), for the others: top-dose activity change, negative = inhibition, most hits filed as inhibitors; AID 504834; P. falciparum luciferase reporter growth, 96 h; actives 6.9% (n = 320,000); further: potency means the concentration at half of the fitted maximal effect; on the % scale 0 is the no-effect control and ±100 the full control effect
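Compounds incubated with erythrocytes infected by luciferase-expressing P. falciparum (2% hematocrit, 0.05% parasitemia final) for 96 hours, 37 C in 5% CO2. Growth inhibition scored as decreased luciferase luminescence.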
Cycloheximide cs: counter-screen for Shiga toxin inhibitors: cycloheximide protein synthesis inhibition | cell reporter, cycloheximide protein synthesis inhibition counterscreen | max response, % | actives 12% (n = 300,000) | AID 2314; in the data active means max response mostly above about 13%, no sharp cut-off; inactive means mostly below about 14%; further: read at 38.3 µM for the half of the compounds with a filed dose; 0% is about no effect
Pf growth 48h: inhibits P. falciparum growth in the first generation, 48 h; P. falciparum luciferase growth in erythrocytes, 48 h; Potency, µM (top dose mostly 28.7 µM), for inactives: at the highest dose activity change, negative = inhibition, actives largely listed as inhibitors; actives 5.9% (n = 310,000); further: potency means the concentration at half of the fitted maximal effect; on the % scale 0 is the no-effect control and ±100 the full control effect
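Cell-based growth assay: transgenic P. falciparum expressing firefly luciferase, cultured in red cells within RPMI 1640 containing 0.5% w/v Albumax, 24 mM bicarbonate and gentamycin. A drop in luciferase activity indicates inhibition.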
Flu NS1 inh: influenza NS1 function inhibition validation | shares compounds with NS1 function inh | influenza NS1 function cell assay, 15-point titration | activity change, negative = inhibition, % at 32.9 µM | 1,400 tested, under 10 active | AID 492980; calls by dose curve; further: 0% is about no effect
* marks the source's active call; other numbers are inactive results; [ ] = another dose, or the depositor's remark. In the library only some 21% were active in any assay of this set; here they are far more common. Unless noted, the call rests on the fitted dose curve; in most records, active means well fitted inhibition curve with a large enough effect; inconclusive means small, poorly fitted or top-dose-only effect, or another doubt; inactive means no such curve, though single readings can be large or run the other way.

What do the screens show for `CCOC(=O)C1=C(CSc2nc3c(cc2C#N)CN(C)CC3)OC(N)=C(C#N)C1c1ccc(F)cc1` (configuration not stated)?
Shiga inhibitor: 14; NS1 function inh: 10µM*; Pf growth 96h: inconclusive; Cycloheximide cs: -2; Flu NS1 inh: 29

Results for O=C(c1cc2ccccc2oc1=O)N(Cc1ccco1)C1CCS(=O)(=O)C1 (configuration not stated) ?
Shiga inhibitor: 35; NS1 function inh: 8.9µM*; Pf growth 96h: 9%; Cycloheximide cs: 29*; Pf growth 48h: 7%; Flu NS1 inh: -16

Results for COc1cccc([C@@H]2Oc3ccc(OC)cc3C(=O)[C@H]2OC(=O)N[C@H](C)C2CCCCC2)c1 ?
Shiga inhibitor: 9; NS1 function inh: inconclusive; Pf growth 96h: -20%; Cycloheximide cs: 11; Pf growth 48h: inconclusive

What do the screens show for `C#CCOc1ccc(/C=C2/C(=O)N(c3cccc(C(=O)O)c3)N=C2C)cc1OC`?
Shiga inhibitor: 11; NS1 function inh: 11µM*; Pf growth 96h: 5%; Cycloheximide cs: 2; Pf growth 48h: 5%; Flu NS1 inh: inconclusive

What do the screens show for `Cc1c(C(=O)OCC(=O)N2CC(C)OC(C)C2)oc2ccc(Br)cc12` (configuration not stated)?
Shiga inhibitor: 11; NS1 function inh: 0.45µM*; Pf growth 96h: -1%; Cycloheximide cs: 4; Pf growth 48h: -8%; Flu NS1 inh: inconclusive

How did COc1cc(/C=C2/C(=O)NC(=O)N(c3ccccc3)C2=O)ccc1O do in these assays?
Shiga inhibitor: -12; NS1 function inh: inconclusive; Pf growth 96h: inconclusive; Cycloheximide cs: -3; Pf growth 48h: -6%; Flu NS1 inh: 34

Results for COc1ccc(CNC(=O)CS(=O)CC(=O)O)cc1OC (configuration not stated) ?
Shiga inhibitor: -5; Pf growth 96h: 30%; Cycloheximide cs: -2; Pf growth 48h: 0%

How did Cc1cccc(NC2=Nc3ccccc3N3C2=Nc2c(c(C)nn2-c2ccccc2)C3c2ccc(O)c(O)c2)c1 (configuration not stated) do in these assays?
Shiga inhibitor: -4; NS1 function inh: 3.5µM*; Pf growth 96h: 12µM*; Cycloheximide cs: -3; Pf growth 48h: inconclusive; Flu NS1 inh: 3

Results for Cc1ccc(S(=O)(=O)N2CCCC(C(=O)NC3CCCC3)C2)cc1Cl (configuration not stated) ?
Shiga inhibitor: -14; NS1 function inh: -1%; Pf growth 96h: inconclusive; Cycloheximide cs: -6; Pf growth 48h: -23%

What do the screens show for `CCC(C)NC(=O)COC(=O)Cc1sc(N)nc1-c1ccc(C)cc1` (configuration not stated)?
Shiga inhibitor: 19; NS1 function inh: 1.1µM*; Pf growth 96h: 5%; Cycloheximide cs: -2; Pf growth 48h: 5%; Flu NS1 inh: 8

How did COc1cc2nc(SCC(=O)NCCc3ccccc3)n(Cc3ccco3)c(=O)c2cc1OC do in these assays?
Shiga inhibitor: 40; NS1 function inh: 2.5µM*; Pf growth 96h: inconclusive; Cycloheximide cs: -2; Pf growth 48h: -5%; Flu NS1 inh: -3

How did O=S(=O)(/N=C(/Nc1ccc(F)c(F)c1F)c1ccccc1)c1ccccc1 do in these assays?
Shiga inhibitor: -12; NS1 function inh: 2%; Pf growth 96h: 34%; Cycloheximide cs: -3; Pf growth 48h: 15%

How did Cn1c(/N=C/c2c(O)ccc3ccccc23)nc2ccccc21 do in these assays?
Shiga inhibitor: 81*; NS1 function inh: 11µM*; Pf growth 96h: -3%; Cycloheximide cs: 69*; Pf growth 48h: -16%; Flu NS1 inh: inconclusive

How did Cn1cccc1/C=N/N1CCN(c2ccccn2)CC1 do in these assays?
Shiga inhibitor: 61*; NS1 function inh: inconclusive; Pf growth 96h: 25%; Cycloheximide cs: 38*; Pf growth 48h: 45%; Flu NS1 inh: -22

What do the screens show for `CC(C)[C@H](NC(=O)[C@@H]1Cc2ccccc2CN1C(=O)OC(C)(C)C)C(=O)NCC1CCCO1` (some centres not stated)?
Shiga inhibitor: 4; NS1 function inh: -12%; Pf growth 96h: -23%; Cycloheximide cs: 7; Pf growth 48h: inconclusive
